Inconclusive results are not listed. Activity calls are given as the source filed them. Unless noted, the call rests on the fitted dose curve; in most records, active means well fitted curve in the direction sought with a large enough effect in the repeat runs; inconclusive means weak or mixed curves; inactive means no such curve, though single readings can be large; an effect the other way counts as inactive or inconclusive.
Experiments:
[1] = qHTS assay to identify small molecule agonists of the peroxisome proliferator-activated receptor delta (PPARd) signaling pathway - cell viability counter screen (AID 743211); further: nearly all actives have a fitted effect of over 55% in size
How it was run: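 PPARd-bla HEK293H cells (3000/well) were pre-incubated 5 h at 37 C, then exposed to compound for 17 h at 37 C. After 2 h with LiveBLAzer substrate, CellTiter-Glo was added to the same wells; luminescence read after 30 min at room temperature.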

[2] = molecular target: Peroxisome proliferator-activated receptor delta (Homo sapiens) (UniProt Q03181); assay: qHTS assay to identify small molecule agonists of the peroxisome proliferator-activated receptor delta (PPARd) signaling pathway (AID 743212; calls by dose curve)
Sequence of Peroxisome proliferator-activated receptor delta (Homo sapiens) (Q03181 whole entry, looked up): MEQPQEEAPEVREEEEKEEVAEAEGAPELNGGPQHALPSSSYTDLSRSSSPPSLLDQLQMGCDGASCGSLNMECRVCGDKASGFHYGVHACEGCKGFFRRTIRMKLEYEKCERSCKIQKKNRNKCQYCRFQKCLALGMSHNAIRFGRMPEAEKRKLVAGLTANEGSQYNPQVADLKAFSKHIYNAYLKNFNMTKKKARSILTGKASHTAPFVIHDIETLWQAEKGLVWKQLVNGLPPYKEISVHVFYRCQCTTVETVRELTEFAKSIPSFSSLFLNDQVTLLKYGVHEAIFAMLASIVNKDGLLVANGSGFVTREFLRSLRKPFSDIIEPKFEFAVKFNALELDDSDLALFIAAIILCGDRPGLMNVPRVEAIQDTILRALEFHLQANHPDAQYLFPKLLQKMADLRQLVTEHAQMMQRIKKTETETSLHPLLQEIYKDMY
How it was run: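 HEK293H UAS-bla reporter cells, human PPARd system; compounds delivered in DMSO after 5 h plating, then at 37 C. Beta-lactamase FRET read, 2 h RT substrate step.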

[3] = qHTS assay to identify small molecule antagonists of the peroxisome proliferator-activated receptor delta (PPARd) signaling pathway - cell viability counter screen (AID 743213); further: nearly all actives have a fitted effect of over 50% in size
How it was run: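 Agonist-stimulated (L165041, 300 nM final) HEK293H PPARd UAS-bla cells are exposed to compounds for 17 h at 37 C, and ATP-based luminescence (CellTiter-Glo) from the same wells reports cytotoxicity.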

[4] = molecular target: Peroxisome proliferator-activated receptor delta (Homo sapiens) (UniProt Q03181); assay: qHTS assay to identify small molecule antagonists of the peroxisome proliferator-activated receptor delta (PPARd) signaling pathway (AID 743215; active means well fitted inhibition curve with a large enough effect in the signal ratio in the repeat runs, not every such curve was filed as active; the % refers to the signal ratio; further: series mostly up to about 62 µM)
How it was run: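 HEK293H UAS-bla, PPARd; agonist L165041 300 nM final with cpd in DMSO; 37 C 17 h; FRET substrate, RT 2 h; fluorescence intensity.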

[5] = qHTS assay to identify small molecule agonists of the farnesoid-X-receptor (FXR) signaling pathway - cell viability counter screen (AID 743218); further: nearly all actives have a fitted effect of over 45% in size
How it was run: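 Parallel cytotoxicity test: compound-treated (16 h, 37 C) HEK 293T FXR-bla reporter cells were lysed with CellTiter-Glo and luminescence recorded.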

[6] = qHTS assay to identify small molecule antagonists of the farnesoid-X-receptor (FXR) signaling pathway - cell viability counter screen (AID 743221; active means well fitted cell-killing curve with a large enough effect in the repeat runs, not every such curve was filed as active; further: nearly all actives have a fitted effect of over 50% in size)
How it was run: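 GeneBLAzer FXR-UAS-bla HEK 293T cells, compound plus chenodeoxycholic acid (50 uM final), 16 h at 37 C. CellTiter-Glo added to the same wells after the beta-lactamase read; luminescence read after 30 min at room temperature as viability.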

[7] = qHTS assay to identify small molecule agonists of the vitamin D receptor (VDR) signaling pathway - cell viability counter screen (AID 743224); further: series mostly up to about 63 µM; nearly all actives have a fitted effect of over 50% in size
How it was run: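 Plated VDR-bla cells (4 h, 37C) received compound, incubated 16 h, then LiveBLAzer substrate 2 h RT; CellTiter-Glo added afterwards, luminescence read at 30 min.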

[8] = qHTS assay to identify small molecule antagonists of the vitamin D receptor (VDR) signaling pathway - cell viability counter screen (AID 743225); further: nearly all actives have a fitted effect of over 50% in size
How it was run: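 VDR-UAS-bla HEK 293T cells were plated and incubated 4 h at 37C, then dosed with compound plus 3 nM (final) 1-alpha,25-dihydroxyvitamin D3 for 16 h. After the 2 h beta-lactamase read, viability in the same wells was read as CellTiter-Glo luminescence after 30 min at room temperature.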

[9] = qHTS assay to identify small molecule agonists of the NFkB signaling pathway (AID 1159509; active means well fitted curve in the direction sought with a large enough effect in the signal ratio in the repeat runs, not every such curve was filed as active; the % refers to the signal ratio; further: series mostly up to about 61 µM)
How it was run: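 NFkB-bla ME-180 cells with a beta-lactamase reporter under an NF-kB response element were plated overnight, treated with compounds in DMSO for 5 hr at 37 C, then loaded with FRET substrate for 1.5 hr at room temperature.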

[10] = qHTS assay to identify small molecule agonists of the NFkB signaling pathway - cell viability counter screen (AID 1159515; calls by dose curve; further: series mostly up to about 61 µM; nearly all actives have a fitted effect of over 55% in size)
How it was run: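 Using the same wells as the NFkB reporter read, ME-180 NFkB-bla cells given compounds for 5 hr were assessed for viability via CellTiter-Glo, with luminescence taken after a 30 min room-temperature incubation.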

[11] = qHTS assay to identify small molecule agonists of the endoplasmic reticulum stress response signaling pathway (AID 1159516; active means well fitted activation curve with a large enough effect in the signal ratio in the repeat runs, not every such curve was filed as active; the % refers to the signal ratio)
How it was run: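 An ESRE-bla HeLa cell assay: compounds were pin-transferred from DMSO onto overnight-plated cells and left 5 hr at 37 C. Substrate was then loaded for 2 hr at room temperature before reading fluorescence at 460 nm and 530 nm.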

[12] = qHTS assay to identify small molecule agonists of the endoplasmic reticulum stress response signaling pathway - cell viability counter screen (AID 1159517; calls by dose curve)
How it was run: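 Cells, HeLa ESRE-bla; density, 1,500/well; dosing, 5 hr at 37 C, 5% CO2; readout, CellTiter-Glo luminescence after 30 min RT.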

[13] = qHTS assay to identify small molecule antagonists of the retinoid-related orphan receptor gamma (ROR-gamma) signaling pathway - cell viability counter screen (AID 1159520); further: nearly all actives have a fitted effect of over 50% in size
How it was run: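 Cytotoxicity was read from cellular ATP (CellTiter-Glo luminescence) after 16 hr at 37 C with 1 uM doxycycline induction. The inducer was added 2 hr after compound transfer to Tet-on ROR gamma CHO cells.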

[14] = molecular target: Nuclear receptor ROR-gamma (Homo sapiens) (UniProt P51449); assay: qHTS assay to identify small molecule antagonists of the retinoid-related orphan receptor gamma (ROR-gamma) signaling pathway (AID 1159521)
How it was run: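 Tet-on ROR-gamma CHO cells with ROR response element-luciferase reporter; compounds added 2 hr before 1 uM doxycycline induction, then 16 hr at 37 C. Antagonism scored as decreased ONE-Glo luminescence.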

[15] = qHTS assay to identify small molecule agonists of the AP-1 signaling pathway - cell viability counter screen (AID 1159525; calls by dose curve; further: nearly all actives have a fitted effect of over 55% in size)
How it was run: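 Luminescent ATP readout (Cell Titer Glo, 30 min RT), normalised to DMSO and tetra n-octyl ammonium bromide controls. Cells were ME-180 AP-1-bla in 0.5% dialyzed FBS Opti-MEM, with a 5 h, 37 °C compound exposure.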

[16] = qHTS assay to identify small molecule agonists of the AP-1 signaling pathway (AID 1159526; calls by dose curve)
[17] = molecular target: Bile acid receptor (Homo sapiens) (UniProt Q96RI1); assay: qHTS assay to identify small molecule agonists of the farnesoid-X-receptor (FXR) signaling pathway (AID 743220; active means well fitted activation curve with a large enough effect in the signal ratio in the repeat runs, not every such curve was filed as active; the % refers to the signal ratio)
Sequence of Bile acid receptor (Homo sapiens) (Q96RI1 whole entry, looked up): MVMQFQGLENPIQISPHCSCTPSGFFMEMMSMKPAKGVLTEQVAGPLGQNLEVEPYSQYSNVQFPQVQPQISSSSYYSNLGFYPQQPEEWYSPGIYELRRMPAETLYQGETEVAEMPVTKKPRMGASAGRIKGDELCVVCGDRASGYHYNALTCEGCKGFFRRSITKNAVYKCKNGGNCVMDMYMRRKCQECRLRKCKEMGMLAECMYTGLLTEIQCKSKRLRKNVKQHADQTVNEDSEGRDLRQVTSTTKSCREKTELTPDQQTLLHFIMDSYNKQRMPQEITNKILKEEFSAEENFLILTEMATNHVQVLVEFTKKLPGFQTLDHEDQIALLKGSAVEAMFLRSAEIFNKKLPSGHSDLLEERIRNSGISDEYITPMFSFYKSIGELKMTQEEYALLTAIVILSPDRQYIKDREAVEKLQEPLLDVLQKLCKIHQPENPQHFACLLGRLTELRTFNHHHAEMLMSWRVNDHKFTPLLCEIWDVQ
How it was run: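 Beta-lactamase reporter under UAS control in GeneBLAzer FXR HEK 293T cells (5000/well) measured with LiveBLAzer FRET substrate after 2 h at room temperature. Compound exposure lasted 16 h at 37C.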

[18] = molecular target: Bile acid receptor (Homo sapiens) (UniProt Q96RI1); assay: qHTS assay to identify small molecule antagonists of the farnesoid-X-receptor (FXR) signaling pathway (AID 743217; active means well fitted inhibition curve with a large enough effect in the signal ratio in the repeat runs, not every such curve was filed as active; the % refers to the signal ratio)
How it was run: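 GeneBLAzer FXR-UAS-bla HEK 293T, CDCA-stimulated (50 uM final). Compound treatment 16 h, 37 °C. Detection: beta-lactamase cleavage of B/G FRET substrate, fluorescence.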

[19] = molecular target: Vitamin D3 receptor (Homo sapiens) (UniProt P11473); assay: qHTS assay to identify small molecule agonists of the vitamin D receptor (VDR) signaling pathway (AID 743222; calls by dose curve)
Sequence of Vitamin D3 receptor (Homo sapiens) (P11473 whole entry, looked up): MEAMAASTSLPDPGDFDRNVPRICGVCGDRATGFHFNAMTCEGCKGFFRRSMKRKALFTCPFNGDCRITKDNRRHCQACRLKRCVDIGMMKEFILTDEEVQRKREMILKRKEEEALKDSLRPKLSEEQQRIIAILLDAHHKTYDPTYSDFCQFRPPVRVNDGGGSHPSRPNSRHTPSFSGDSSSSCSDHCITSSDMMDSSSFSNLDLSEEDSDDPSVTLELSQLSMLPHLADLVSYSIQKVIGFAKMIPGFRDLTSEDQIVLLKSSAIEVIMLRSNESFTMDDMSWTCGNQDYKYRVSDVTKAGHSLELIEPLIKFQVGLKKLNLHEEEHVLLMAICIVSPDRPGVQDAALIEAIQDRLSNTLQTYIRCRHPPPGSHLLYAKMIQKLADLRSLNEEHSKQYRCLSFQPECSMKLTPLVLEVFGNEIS
How it was run: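 In VDR-bla cells, compound-induced beta-lactamase expression is quantified by FRET substrate fluorescence. Treatment lasts 16 h at 37C; substrate develops 2 h at room temperature.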

[20] = molecular target: Vitamin D3 receptor (Homo sapiens) (UniProt P11473); assay: qHTS assay to identify small molecule antagonists of the vitamin D receptor (VDR) signaling pathway (AID 743223; active means well fitted inhibition curve with a large enough effect in the signal ratio in the repeat runs, not every such curve was filed as active; the % refers to the signal ratio)
How it was run: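 VDR-bla cells were treated with compound plus 3 nM final 1alpha,25-dihydroxyvitamin D3 for 16 h at 37C. Beta-lactamase reporter read by B/G FRET substrate fluorescence after 2 h at room temperature. qHTS format.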

Measured: Potency

O=C(O)Cc1cn(-c2ccccc2)nc1-c1ccc(Cl)cc1
not listed: [17] | [18] | [19] | [20]
inactive: all other assays above

COc1ccc(Br)c(C)c1
not listed: [18] | [19] | [20]
inactive: all other assays above

CC(=O)c1sc(C)nc1C
not listed: [4] | [7] | [8]
inactive: all other assays above

O=C(O)c1ccc(Cl)cc1Cl
not listed: [4] | [18]
inactive: all other assays above

COc1ccc(S(=O)(=O)N2c3ccc(Cl)cc3[C@@](O)(c3ccccc3Cl)[C@H]2C(=O)N2CCC[C@@H]2C(N)=O)cc1OC
not listed: [17] | [18]
inactive: all other assays above

BrCCCCCBr
not listed: [8]
inactive: all other assays above

CNS(=O)(=O)CCc1ccc2[nH]cc(C3CCN(C)CC3)c2c1
not listed: [17] | [18]
inactive: all other assays above

CC(C)NCC(O)COc1ccc(COCCOC(C)C)cc1 (configuration not stated)
not listed: [5] | [8] | [18] | [20]
inactive: all other assays above

c1ccc2c(c1)ccc1c3ccccc3ccc21
not listed: [8] | [18]
inactive: all other assays above

CC(C)CC(C)CC(C)CC(C)COC(=O)c1ccccc1C(=O)OCC(C)CC(C)CC(C)CC(C)C (configuration not stated)
not listed: [2] | [20]
inactive: all other assays above

BrCc1cccc(Oc2ccccc2)c1
not listed: [2] | [17] | [18]
inactive: all other assays above

O=C(O)CCSSCCC(=O)O
not listed: [3]
inactive: all other assays above

CC(CC=O)CCCC(C)(C)O (configuration not stated)
not listed: [3] | [7] | [17] | [18] | [20]
inactive: all other assays above

CC(C)C[C@H](NC(=O)CNC(=O)[C@H](Cc1ccc(O)cc1)NC(=O)[C@H](CO)NC(=O)[C@H](Cc1c[nH]c2ccccc12)NC(=O)[C@H](Cc1cnc[nH]1)NC(=O)[C@@H]1CCC(=O)N1)C(=O)N[C@@H](CCCN=C(N)N)C(=O)N1CCC[C@H]1C(=O)NCC(N)=O (stereo in doubt)
not listed: [4] | [5] | [17] | [18]
inactive: all other assays above

From PubChem BioAssay (Tox21)
